Source: PubChem BioAssay
Only a selection was taken, and hits are over-represented in it overall.
ROS inducer: cancer cell ROS induction | U2OS ROS induction, H2DCF-DA fluorescence | ROS induction (% of piperlongumine), % at 10 µM | 46,000 tested, 2% active; in the data active means ROS induction above about 79%, passing the limit was not always enough;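 further: 0% = DMSO vehicle median and 100% = reference compound median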
YB-1 expression: YB-1 expression inhibition | 30,000 tested, 0.37% active | U2OS, qRT-PCR YB-1 vs CDIP delta delta Cp, 16 h; stronger effect = higher value; zero = DMSO, each unit about twofold | AID 434959 | delta delta Cp (YB-1 minus CDIP) (concentration not given with the values);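 active means delta delta Cp rounded down to an integer at or above 3, about 3 SD of DMSO wells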;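 further: higher means less YB-1 transcript or more CDIP transcript relative to DMSO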
PD-1 reverse act: reversal of PD-1 mediated T-cell inhibition; primary human CD4 T cells, PD-L1 beads, CellTiter-Glo 96 h; activation, % (concentration not given with the values); 29,000 tested, under 10 active; call rule not given here;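 further: 0% = median vehicle wells and 100% = positive control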
MITF inhib: inhibitors of MITF | inhibition, % (no concentration beside the values) | AID 2240 | TRPM1 promoter luciferase, luminescence, 24 h | 37,000 tested, 0.28% active; in the data active means inhibition above about 85%;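 further: human melanocyte line stably carrying TRPM1 promoter luciferase reporter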
NOMO-1 viab: STK33 inhibitor candidate reducing NOMO-1 cell viability; NOMO-1 AML viability, CellTiter-Glo luminescence, 72 h; inhibition, % (test concentration not listed); 37,000 tested, 7.5% active; AID 2330; in the data active means inhibition above about 80%
* hit, by the source's call.

What do the screens show for `COc1ccccc1NC(=O)/C=C\c1ccco1`?
ROS inducer: 36; YB-1 expression: -0.55; PD-1 reverse act: -19; MITF inhib: -61; NOMO-1 viab: 107*

Results for O=C(CCc1ccc(O)cc1)CC(CCc1ccc(O)cc1)O[C@@H]1OC[C@@H](O)[C@H](O)[C@H]1O (some centres not stated) ?
ROS inducer: 3; YB-1 expression: -0.36; PD-1 reverse act: -2; MITF inhib: -14; NOMO-1 viab: 113*

What do the screens show for `C[C@H]1CN([C@@H](C)CO)C(=O)c2cccc(NC(=O)Nc3ccccc3)c2O[C@@H]1CN(C)Cc1ccc(Oc2ccccc2)cc1`?
ROS inducer: 26; YB-1 expression: -0.34; MITF inhib: 14; NOMO-1 viab: 60

How did Cc1ccc(NC(=O)CSc2nc3ccsc3c(=O)n2Cc2ccccc2F)cc1Cl do in these assays?
ROS inducer: 5

How did O=S(=O)(CCc1nnc(-c2ccccc2)o1)c1ccc(Cl)cc1 do in these assays?
MITF inhib: -7; NOMO-1 viab: 0

What do the screens show for `COC(=O)c1c(C)cc2c(c(C)c1=O)OC1(C2)C(C)CCC2C(C)(C)OC(=O)C=CC21C` (configuration not stated)?
ROS inducer: 52; YB-1 expression: -0.39; PD-1 reverse act: -10; MITF inhib: 44; NOMO-1 viab: 107*

What do the screens show for `COC(=O)/C=C/S(=O)(=O)c1ccc(NC(C)=O)cc1`?
ROS inducer: 121*; YB-1 expression: -0.39; PD-1 reverse act: -5; MITF inhib: 21; NOMO-1 viab: 126*

What do the screens show for `C=C1C(=O)O[C@@H]2/C=C(/CO)CC/C=C(/C=O)C[C@@H](O)[C@@H]12`?
ROS inducer: 44; YB-1 expression: 0.67; PD-1 reverse act: -10; MITF inhib: -5; NOMO-1 viab: 109*

Results for CC(C)NC(=O)N(C)C[C@@H]1Oc2c(NC(=O)c3ccncc3)cccc2C(=O)N([C@@H](C)CO)C[C@H]1C ?
ROS inducer: 101*; YB-1 expression: -0.077; MITF inhib: -6; NOMO-1 viab: 11

Results for Cc1c(C(=O)Nc2ccccc2C(=O)NCc2ccco2)cccc1[N+](=O)[O-] ?
ROS inducer: -2; PD-1 reverse act: 0; MITF inhib: 6; NOMO-1 viab: 18

What do the screens show for `COc1ccc(C(=O)NCCn2cc(SC(C)c3ccccc3)c3ccccc32)cc1` (configuration not stated)?
ROS inducer: 10; YB-1 expression: 0.053; PD-1 reverse act: -1; MITF inhib: 20; NOMO-1 viab: 129*

How did CCN(CC)C(=O)c1ccc(Nc2nnc(-c3ccc(C)c(S(N)(=O)=O)c3)c3ccccc23)cc1 do in these assays?
MITF inhib: 1; NOMO-1 viab: -5

Results for COc1ccc2c(c1)c(=O)oc1cc(OCC(=O)Nc3cc(C)cc(C)c3)ccc12 ?
MITF inhib: -13; NOMO-1 viab: 94*

What do the screens show for `COc1ccccc1OCCCSc1nc(-c2ccccc2)cc(=O)[nH]1`?
ROS inducer: 126*; PD-1 reverse act: 1; MITF inhib: -1; NOMO-1 viab: 8

Results for CCN(CC)CCCn1c(-c2ccc(C)cc2)cn2c3ccccc3nc12 ?
ROS inducer: 44; PD-1 reverse act: -3; MITF inhib: 5; NOMO-1 viab: 10
